For 7 molecules, outcome and AC50 results are on record in PubChem BioAssay (EPA / NIEHS).

Read-out in experiment [1]: Interferon-gamma inducible Protein 10 (IP10), CXCL10 (gene 3627)
The experiment is described as follows: BSK_hDFCGF_IP10: BioMAP Diversity Plus: hDFCGF Assay for Interferon-gamma inducible Protein 10 (IP10) Biomarker Activity (AID 2283053). To be noted: primary human foreskin fibroblasts; actives raise or lower the signal. The essentials:
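Primary human foreskin fibroblasts exposed to chemicals for 24 h. IP-10 measured by ELISA; changes fitted bidirectionally against DMSO baseline.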

Read-out in experiment [2]: Urokinase-type plasminogen activator receptor (uPAR), PLAUR (gene 5329)
The experiment is described as follows: BSK_CASM3C_uPAR: BioMAP Diversity Plus: CASM3C Assay for Urokinase-type plasminogen activator receptor (uPAR) Biomarker Activity (AID 2283054).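 Note: cell-surface uPAR protein level quantified by ELISA.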 To be noted: primary human coronary artery smooth muscle cells; actives raise or lower the signal.

Read-out in experiment [3]: Vascular cell adhesion molecule 1 (VCAM1), VCAM1 (gene 7412)
As to the kind of experiment: BSK_CASM3C_VCAM1: BioMAP Diversity Plus: CASM3C Assay for Vascular cell adhesion molecule 1 (VCAM1) Biomarker Activity (AID 2283055).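 Note: VCAM-1 protein level quantified by ELISA on the cells.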 To be noted: primary human coronary artery smooth muscle cells; actives raise or lower the signal.

Read-out in experiment [4]: Collagen III, COL3A1 (gene 1281)
As to the kind of experiment: BSK_hDFCGF_CollagenIII: BioMAP Diversity Plus: hDFCGF Assay for Collagen III Biomarker Activity (AID 2283056). The settings on record: primary human foreskin fibroblasts; actives raise or lower the signal. The essentials: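 Cells: human foreskin fibroblasts, primary. Dosing followed by 24 h incubation, then ELISA for collagen III. Both increases and decreases scored relative to DMSO.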

Read-out in experiment [5]: Epidermal growth factor receptor (EGFR), EGFR (gene 1956)
The experiment is described as follows: BSK_hDFCGF_EGFR: BioMAP Diversity Plus: hDFCGF Assay for Epidermal growth factor receptor (EGFR) Biomarker Activity (AID 2283057). To be noted: primary human foreskin fibroblasts; actives raise or lower the signal. Summed up:
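Primary human foreskin fibroblasts (hDFCGF system), sampled 24 h after dosing; EGFR quantified by ELISA. Bidirectional fit relative to DMSO baseline; SRB total-protein staining in parallel cultures for cytotoxicity.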

Read-out in experiment [6]: Interleukin-8 (IL8), CXCL8 (gene 3576)
As to the kind of experiment: BSK_hDFCGF_IL8: BioMAP Diversity Plus: hDFCGF Assay for Interleukin-8 (IL8) Biomarker Activity (AID 2283058). To be noted: primary human foreskin fibroblasts; actives raise or lower the signal. Summed up:
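IL-8 levels from compound-treated primary human fibroblasts were read by ELISA at 24 h, with DMSO serving as baseline for bidirectional fitting.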

Experiment [7] can be described thus: BSK_hDFCGF_Proliferation: Cell Proliferation Assessment in the BioMAP Diversity Plus: hDFCGF Assay (AID 2283059).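 Note: curves fitted for both rise and fall of signal versus DMSO baseline.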 The settings on record: primary human foreskin fibroblasts. Summed up:
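Primary human foreskin fibroblasts, sub-confluent; […]; 10% TCA fix, 0.1% SRB stain, A560 total protein. Gain/loss fitted bidirectionally vs DMSO control.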

Read-out in experiment [8]: Macrophage colony-stimulating factor (MCSF), CSF1 (gene 1435)
The experiment is described as follows: BSK_hDFCGF_MCSF: BioMAP Diversity Plus: hDFCGF Assay for Macrophage colony-stimulating factor (MCSF) Biomarker Activity (AID 2283060). To be noted: primary human foreskin fibroblasts; actives raise or lower the signal. Summed up:
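M-CSF levels, determined by ELISA, are taken at 24 h after dosing human skin fibroblasts. Responses in either direction are fitted with DMSO serving as the baseline.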

Read-out in experiment [9]: TIMP metallopeptidase inhibitor 1 (TIMP1), TIMP1 (gene 7076)
The experiment is described as follows: BSK_hDFCGF_TIMP1: BioMAP Diversity Plus: hDFCGF Assay for TIMP metallopeptidase inhibitor 1 (TIMP1) Biomarker Activity (AID 2283062). To be noted: primary human foreskin fibroblasts; actives raise or lower the signal. The essentials: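 Fibroblasts from human foreskin are treated with test chemical and harvested at 24 h. TIMP-1 is quantified by ELISA, and gain or loss of signal is scored against DMSO.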

Read-out in experiment [10]: Monokine induced gamma interferon (MIG), CXCL9 (gene 4283)
As to the kind of experiment: BSK_hDFCGF_MIG: BioMAP Diversity Plus: hDFCGF Assay for Monokine induced gamma interferon (MIG) Biomarker Activity (AID 2283063). To be noted: primary human foreskin fibroblasts; actives raise or lower the signal. The essentials:
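MIG signal, determined by ELISA, reflects 24 h chemical exposure of human skin primary fibroblasts. DMSO serves as negative control and baseline.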

Read-out in experiment [11]: Matrix Metallopeptidase 1 (MMP1), MMP1 (gene 4312)
The experiment is described as follows: BSK_hDFCGF_MMP1: BioMAP Diversity Plus: hDFCGF Assay for Matrix Metallopeptidase 1 (MMP1) Biomarker Activity (AID 2283064). To be noted: primary human foreskin fibroblasts; actives raise or lower the signal. The essentials: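 Primary human foreskin fibroblasts in the hDFCGF system were dosed with test chemical, and MMP1 was measured by ELISA 24 h later. Values come from bidirectional curve fitting against the DMSO baseline.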

Read-out in experiment [12]: Plasminogen activator inhibitor-1 (PAI1), SERPINE1 (gene 5054)
As to the kind of experiment: BSK_hDFCGF_PAI1: BioMAP Diversity Plus: hDFCGF Assay for Plasminogen activator inhibitor-1 (PAI1) Biomarker Activity (AID 2283066). To be noted: primary human foreskin fibroblasts; actives raise or lower the signal. The essentials: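 Human foreskin fibroblast primary cells, 24 h chemical exposure; PAI-1 measured by ELISA. Bidirectional fitting relative to DMSO; parallel cultures stained with SRB for total protein to flag overt cytotoxicity.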

Read-out in experiment [13]: Intercellular Adhesion Molecule 1 (ICAM1), ICAM1 (gene 3383)
As to the kind of experiment: BSK_KF3CT_ICAM1: BioMAP Diversity Plus: KF3CT Assay for Intercellular Adhesion Molecule 1 (ICAM1) Biomarker Activity (AID 2283067). The settings on record: primary human keratinocytes with fibroblasts; actives raise or lower the signal. The essentials:
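Dose the keratinocyte/fibroblast co-culture, wait 24 h, measure ICAM-1 by ELISA, then fit increases or decreases against DMSO. Cytotoxicity is checked in parallel cultures by SRB total-protein staining.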

Read-out in experiment [14]: Interferon-gamma inducible Protein 10 (IP10), CXCL10 (gene 3627)
The experiment is described as follows: BSK_KF3CT_IP10: BioMAP Diversity Plus: KF3CT Assay for Interferon-gamma inducible Protein 10 (IP10) Biomarker Activity (AID 2283068). To be noted: primary human keratinocytes with fibroblasts; actives raise or lower the signal. Summed up:
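In a primary skin co-culture of keratinocytes and fibroblasts, IP-10 is quantified by ELISA at 24 h after dosing. SRB staining of parallel wells monitors overt toxicity. Curves are fitted both directions against DMSO.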

The nature of experiment [15]: BSK_KF3CT_SRB: Viability Assessment in the BioMAP Diversity Plus: KF3CT Assay (AID 2283069).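 Note: total protein by sulforhodamine B staining as a cytotoxicity measure.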 To be noted: primary human keratinocytes with fibroblasts. Summed up: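 Human primary keratinocyte plus foreskin fibroblast co-culture exposed to chemicals for 24 h. Total protein measured by 0.1% sulforhodamine B staining after 10% TCA fixation, read at 560 nm; bidirectional fitting versus DMSO baseline.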

Read-out in experiment [16]: Interleukin-1 alpha (IL1a), IL1A (gene 3552)
As to the kind of experiment: BSK_KF3CT_IL1a: BioMAP Diversity Plus: KF3CT Assay for Interleukin-1 alpha (IL1a) Biomarker Activity (AID 2283070). To be noted: primary human keratinocytes with fibroblasts; actives raise or lower the signal. The essentials:
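Human keratinocyte plus foreskin fibroblast primary co-culture, sampled 24 h after chemical dosing. IL-1a measured by ELISA; responses fitted bidirectionally against DMSO baseline (negative control), so gain or loss of signal both count.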

Read-out in experiment [17]: TIMP metallopeptidase inhibitor 2 (TIMP2), TIMP2 (gene 7077)
As to the kind of experiment: BSK_KF3CT_TIMP2: BioMAP Diversity Plus: KF3CT Assay for TIMP metallopeptidase inhibitor 2 (TIMP2) Biomarker Activity (AID 2283071). The settings on record: primary human keratinocytes with fibroblasts; actives raise or lower the signal. Summed up:
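Co-culture of human primary keratinocytes and foreskin fibroblasts, measured 24 h after chemical dosing. TIMP-2 quantified by ELISA and fitted in both directions relative to DMSO. Cytotoxicity checked in parallel cultures by SRB total-protein staining.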

Read-out in experiment [18]: Transforming growth factor beta 1 (TGFb1), TGFB1 (gene 7040)
The experiment is described as follows: BSK_KF3CT_TGFb1: BioMAP Diversity Plus: KF3CT Assay for Transforming growth factor beta 1 (TGFb1) Biomarker Activity (AID 2283072). To be noted: primary human keratinocytes with fibroblasts; actives raise or lower the signal. Summed up: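 Human keratinocyte/foreskin fibroblast co-culture; TGF-b1 measured by ELISA 24 h after dosing, fitted bidirectionally versus DMSO. Cytotoxicity checked in parallel cultures by total protein (SRB staining, 560 nm).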

Read-out in experiment [19]: Vascular cell adhesion molecule 1 (VCAM1), VCAM1 (gene 7412)
As to the kind of experiment: BSK_hDFCGF_VCAM1: BioMAP Diversity Plus: hDFCGF Assay for Vascular cell adhesion molecule 1 (VCAM1) Biomarker Activity (AID 2283065).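 For AC50: VCAM-1 protein level quantified by ELISA after 24 h chemical exposure.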 The settings on record: primary human foreskin fibroblasts; actives raise or lower the signal. Summed up:
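Cells are dosed, cultured for 24 h, then VCAM-1 is quantified by ELISA; signal increases and decreases are both fitted relative to DMSO.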

Activity calls are given as the source filed them. Rule for the calls: active = hit-call score of the fitted dose curve at least 0.9, where 1 is the maximum; inactive = score below 0.9.

Take `Nc1ccc(N)cc1`: the outcome in experiment [1], in experiment [2], in [3], in [4], in [5] and in [6] was inactive. In addition, the result in [7], in [8], in experiment [9], in experiment [10], in experiment [11] and in experiment [12] was inactive. For the same molecule, the outcome in experiment [13], in [14], in experiment [15], in experiment [16], in experiment [17] and in experiment [18] was inactive.
By AC50 is commonly meant the midpoint of the concentration-response curve, whichever way the signal moves. With `CCCCCCCCCCCCc1cccc(S(=O)(=O)O)c1`, the AC50 was 12.7 µM (active) in experiment [1]; 16.2 µM (active) in [4]; 11.8 µM (active) in experiment [5]; 8.86 µM (active) in experiment [7]; 12.5 µM (active) in experiment [8]; 30.1 µM (active) in [9]. For the same molecule, the AC50 is 27.6 µM (active) in experiment [10]; 28.3 µM (active) in experiment [11]; 12 µM (active) in experiment [19]; 9.68 µM (active) in experiment [12]; 28.4 µM (active) in experiment [13]; 16.5 µM (active) in experiment [14]. In addition, the AC50 in experiment [15] was 26.5 µM (active); in [16], 33.3 µM (active); in experiment [18], 25.3 µM (active). For the same molecule, the result in experiment [2] and in experiment [3] was inactive.
Turning to `Oc1cc(Cl)c(Cl)cc1Cl`, the AC50 is 20 µM (active) in experiment [1], 27.7 µM (active) in experiment [4], 15.2 µM (active) in experiment [7] and 34 µM (active) in experiment [12]. The result in experiment [2], in [3], in experiment [5], in experiment [6], in experiment [8] and in experiment [9] was inactive. In addition, the result in experiment [10], in [11], in [14], in experiment [15], in experiment [16] and in experiment [17] was inactive. Moreover, in experiment [18], the result was inactive.
Consider `Oc1c(Br)cc(Br)cc1Br`, for which the result in experiment [1], in [2], in [3], in [5], in [6] and in experiment [8] was inactive. The result in experiment [9], in experiment [10], in experiment [11], in [19], in experiment [15] and in [16] was inactive. The result in [17] and in [18] was inactive. The AC50 in experiment [4] was 12.1 µM (active); in [12], 20 µM (active); in experiment [14] it was 31.6 µM (active).
In the case of `Clc1cccc(Cl)c1Cl`, the outcome in experiment [1], in experiment [2], in experiment [3], in experiment [4], in experiment [5] and in [6] was inactive. The outcome in [7], in experiment [8], in experiment [9], in experiment [10], in experiment [11] and in experiment [12] was inactive. Moreover, the outcome in experiment [13], in [14], in experiment [15], in experiment [16], in experiment [17] and in experiment [18] was inactive.
Regarding `C[C@]12CC[C@@H](O)C[C@@H]1CC[C@@H]1[C@@H]2CC[C@]2(C)C(=O)CC[C@@H]12`, the result in experiment [1], in experiment [2], in experiment [3], in experiment [4], in experiment [5] and in experiment [6] was inactive. In addition, the result in experiment [7], in [8], in experiment [9], in [10], in experiment [11] and in [12] was inactive. For the same molecule, the result in [14], in [15], in [16], in [17] and in [18] was inactive.
Take `CC(C)O.CC(C)O.OCCN(CCO)CCO.OCCN(CCO)CCO.[Ti]`: the AC50 in experiment [1] is 30.9 µM (active); in experiment [8] it was 20 µM (active); in experiment [10], 30.6 µM (active); in experiment [11], 24.8 µM (active); in [14], 33.7 µM (active). The outcome in experiment [2], in experiment [3], in experiment [4], in experiment [5], in experiment [6] and in experiment [7] was inactive. For the same molecule, the result in experiment [9], in experiment [19], in experiment [12], in experiment [15], in experiment [16] and in experiment [17] was inactive. Moreover, the result in experiment [18] was inactive.
